Assay results as given in PubChem BioAssay (NCI).
About 83,000 compounds went through this panel and 20% of them were active in at least one assay; those are over-represented in the sample as a whole.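 Plates (96-well) were seeded with cells, treated with compound at one concentration, and incubated for 48 hours before percent growth was determined.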 Calls of active or inactive are those of the source. How the source made its calls: active means growth percent below 10; inactive means the rest.

Tests used:
Test in all cases: NCI-60 one-dose screen, 48 h (100 = growth as untreated, 0 = no growth, -100 = all killed)
Conditions in all cases: 10 µM unless noted
[1] = tested on: HCT-15 colon
[2] = tested on: HT29 colon
[3] = tested on: SNB-75 CNS
[4] = tested on: U251 CNS
[5] = tested on: PC-3 prostate
[6] = tested on: SK-MEL-5 melanoma
[7] = tested on: UACC-62 melanoma
[8] = tested on: LOX IMVI melanoma
[9] = tested on: SK-MEL-28 melanoma
[10] = tested on: SK-MEL-2 melanoma
[11] = tested on: EKVX NSCLC
[12] = tested on: SN12C renal
[13] = tested on: UO-31 renal
[14] = tested on: TK-10 renal
[15] = tested on: ACHN renal
[16] = tested on: CAKI-1 renal
[17] = tested on: A498 renal
[18] = tested on: CCRF-CEM leukemia
[19] = tested on: MOLT-4 leukemia
[20] = tested on: SNB-19 CNS

Measured: growth

CCCCC[C@H](O)C/C=C1/C(=O)C=C[C@@H]1C/C=C\CCCC(=O)O
active: [8] 6.2%
inactive: [1] 69.5% | [2] 59.8% | [3] 79.1% | [4] 43.8% | [5] 78.4% | [6] 82.8% | [7] 60.9% | [9] 66.4% | [10] 79.6% | [11] 100% | [12] 52.3% | [13] 81.9% | [14] 111% | [15] 83.2% | [16] 80.7% | [17] 109% | [18] 14.9% | [19] 43.2%

Cc1ccc2nc(NC(=O)CSc3nc(Cl)c(C#N)c(-c4ccccc4)n3)sc2c1
inactive: [2] 102% | [3] 95.9% | [20] 96% | [4] 99.1% | [5] 89.5% | [6] 102% | [7] 88.3% | [8] 94.3% | [9] 103% | [10] 102% | [11] 102% | [12] 98.2% | [13] 80.7% | [14] 107% | [15] 102% | [16] 94.8% | [17] 102% | [18] 105% | [19] 104%

COc1ccc(C2C(N)=NNC2c2cccc(O)c2)cc1 (stereo unspecified)
inactive: [1] 102% | [2] 104% | [3] 84.7% | [4] 93.6% | [5] 95.6% | [6] 101% | [7] 91.2% | [8] 97.7% | [9] 108% | [10] 87.6% | [11] 95.5% | [12] 96.4% | [13] 83.7% | [14] 122% | [15] 106% | [16] 88.7% | [17] 126% | [18] 105% | [19] 96.7%

Clc1ccc(C(/C=C/c2sc(Cl)nc2Cl)=N/Nc2cc(Cl)cc(Cl)c2)cc1
inactive: [1] 105% | [2] 103% | [3] 101% | [4] 101% | [5] 96.7% | [7] 88.6% | [8] 98.4% | [9] 105% | [10] 106% | [11] 103% | [12] 100% | [13] 83% | [14] 119% | [15] 102% | [16] 98.2% | [17] 101% | [18] 94.5% | [19] 96.6%

O=C(/C=C/c1sc(Cl)nc1Cl)c1ccccc1
active: [8] 3.61%
inactive: [1] 30.4% | [2] 88.6% | [3] 86.5% | [4] 69.9% | [5] 84.8% | [6] 102% | [7] 93.5% | [9] 95.4% | [10] 104% | [11] 101% | [12] 44.8% | [13] 90.7% | [14] 111% | [15] 46.9% | [16] 93.1% | [17] 100% | [18] 34.9% | [19] 32.3%

Cc1c(C(=O)NCCCc2ccccc2)sc2ncc(-c3ccc(Br)cc3)n12
inactive: [1] 104% | [2] 120% | [3] 98.4% | [4] 100% | [5] 102% | [6] 101% | [7] 95.7% | [8] 99.1% | [9] 104% | [10] 115% | [11] 106% | [12] 98.7% | [13] 92% | [14] 135% | [15] 103% | [16] 101% | [17] 110% | [18] 96.8% | [19] 99.8%

O=[N+]([O-])c1ccc(Oc2nc(Nc3ccc(O[C@H]4CO[C@H]5[C@@H]4OC[C@@H]5O)c(Cl)c3)ncc2F)c(Cl)c1
active: [3] -2.13% | [6] -90.9% | [7] -8.64% | [13] -9.77% | [16] 7.81% | [17] -2.07% | [19] -3.69%
inactive: [1] 26.2% | [2] 24.8% | [4] 23.6% | [5] 34% | [8] 16.7% | [9] 32.3% | [10] 21.7% | [11] 43.8% | [12] 15.9% | [14] 44.5% | [15] 19.3% | [18] 25.1%

O=C(Oc1cccc2ccccc12)Oc1cccc2ccccc12
inactive: [2] 118% | [3] 94.6% | [20] 103% | [4] 103% | [5] 71.6% | [6] 106% | [7] 103% | [8] 99.2% | [9] 118% | [10] 104% | [11] 88.3% | [12] 97.2% | [13] 55% | [14] 139% | [15] 98% | [16] 86.8% | [17] 107% | [18] 88.7% | [19] 93.2%

COc1cccc2c(=O)c3c(sc12)c(N1CCNCC1)nc1ccccc13
active: [2] 0.0883% | [8] -29.3% | [19] -13.3%
inactive: [1] 37.3% | [3] 79.2% | [4] 12.2% | [5] 68.3% | [7] 105% | [9] 107% | [10] 112% | [11] 95.6% | [12] 64.3% | [13] 47.2% | [14] 90.7% | [15] 53.1% | [16] 45.8% | [17] 61.8% | [18] 13.8%

COc1cc2cc(Oc3ccc(NC(=O)Nc4cc(C(F)(F)F)cc(C(F)(F)F)c4)cc3)c(C)nc2cc1OCCN1CCOCC1
inactive: [1] 13.4% | [2] 10.9% | [3] 36% | [5] 10.5% | [7] 45.9% | [8] 20.7% | [9] 51.2% | [10] 32.9% | [11] 21.4% | [13] 20.1% | [14] 53.6% | [16] 15.3% | [17] 40.7%
active: [4] 8.71% | [6] -13.1% | [12] 8.87% | [15] 5.89% | [18] 9.65% | [19] 8.21%

CN(C)CCN1CCN(c2ncccc2C2Nc3ccccc3-n3cccc32)CC1 (stereo unspecified)
inactive: [2] 101% | [3] 88.3% | [4] 105% | [5] 102% | [6] 104% | [7] 105% | [8] 99.9% | [9] 105% | [10] 124% | [11] 102% | [12] 101% | [14] 103% | [15] 105% | [16] 85.4% | [17] 86.7% | [18] 102% | [19] 98.2%

O=C(S)CNC(=O)c1ccccc1
inactive: [2] 99.5% | [3] 96.3% | [4] 95.3% | [5] 91.2% | [6] 99.7% | [7] 106% | [8] 98.2% | [9] 104% | [10] 101% | [11] 95.8% | [12] 95.6% | [13] 76.5% | [14] 91.6% | [15] 103% | [16] 90.7% | [17] 83.5% | [18] 89.9% | [19] 87.7%

O=C1c2cccc3cccc(c23)C(=O)N1Nc1nc(N2CCOCC2)nc(N2CCN(c3ccccc3)CC2)n1
active: [6] 4.98% | [17] -3.12%
inactive: [2] 24.3% | [3] 21.4% | [20] 45.6% | [4] 59.3% | [5] 43.4% | [7] 32.2% | [8] 39.2% | [9] 52.5% | [10] 59.9% | [11] 50% | [12] 64.8% | [13] 29.9% | [14] 96% | [15] 41.2% | [16] 41.2% | [18] 56.9% | [19] 42%

COc1cc(/C=C2\C(=O)Nc3ccc(Br)cc32)cc(OC)c1OC
inactive: [2] 24.4% | [3] 36.5% | [20] 81% | [4] 51% | [5] 60.4% | [6] 56.9% | [7] 51.6% | [8] 57.2% | [9] 80.2% | [10] 84% | [11] 72.2% | [12] 80.9% | [13] 54.7% | [14] 82.5% | [15] 79.1% | [16] 42.1% | [17] 55.7% | [18] 72.8% | [19] 63.6%

Cc1cc2nc3ccc(N=Nc4ccc(N(C)C)cc4)cc3n(-c3ccccc3)c-2cc1=N
active: [2] -67% | [3] -84% | [20] -93.7% | [4] -69.4% | [5] -72.3% | [6] -95.3% | [7] -76.7% | [8] -66.5% | [9] -96.6% | [10] -94.6% | [12] -52.8% | [13] -91.2% | [14] -82.2% | [15] -92% | [16] -96.5% | [17] -46.9% | [18] -47.3% | [19] 0.81%

CNCCCNc1nc2ccccc2c2c(=O)c3cc(OC)ccc3sc12
active: [2] 4.95% | [8] -38.1%
inactive: [3] 72.6% | [20] 79.3% | [4] 48.3% | [5] 68.8% | [7] 99.3% | [9] 103% | [10] 113% | [11] 87.4% | [12] 78.4% | [13] 52.4% | [14] 98.8% | [15] 70.5% | [16] 61.7% | [17] 56.5% | [18] 11.9% | [19] 48.3%

O=C(Nc1ccc(-c2nc(-c3cccc(OCCN4CCOCC4)c3)c(-c3ccnc(Br)c3)[nH]2)cc1)c1ccccc1
inactive: [5] 18.3% | [10] 25.3% | [11] 32.3% | [12] 45.9% | [14] 48.6% | [15] 28.3% | [18] 15.1%
active: [2] 1.79% | [3] -37.3% | [20] -0.968% | [4] 8.84% | [6] -92.7% | [7] -15.9% | [8] -58.8% | [9] -29.5% | [13] -51.9% | [16] -6.68% | [17] -70.5% | [19] 1.62%
